Legend:
Assay in all cases: PBM binding z-score (relative to random genomic background probes); higher = stronger binding; sequences stand for … in GC…GCGATTGACAGCGTAGAATGAAGG
[1] = system: RARb homodimer (NR concentration 270 nM)
Method in brief: (§1)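 Each nuclear receptor dimer, without ligand, was incubated for 1 h on custom Agilent 4×180K protein-binding microarrays. Binding was detected with antibodies against each partner (one per run), and scanned fluorescence was regression-normalized. The binding z-scores are referenced to random human genomic background probes.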

[2] = system: RARg:RXRa (NR concentration 270 nM, RXRa partner concentration 90 nM)
Method in brief: as §1

[3] = system: RARg homodimer (NR concentration 270 nM)
Method in brief: as §1

[4] = system: RXRa DBDmut IVT, anti-RXR (DBD mutation: RXRa K156A/R161A, NR concentration 90 nM)
Method in brief: as §1

[5] = system: RXRa homodimer (NR concentration 180 nM)
Method in brief: as §1

[6] = system: THRa:RXRa (NR concentration 90 nM, RXRa partner concentration 90 nM)
Method in brief: as §1

[7] = system: THRa homodimer (NR concentration 90 nM)
Method in brief: as §1

[8] = system: VDR:RXRa (NR concentration 270 nM, RXRa partner concentration 90 nM)
Method in brief: as §1

[9] = system: VDR homodimer (NR concentration 270 nM)
Method in brief: as §1

Sequence	PBM binding z-score [1]	PBM binding z-score [2]	PBM binding z-score [3]	PBM binding z-score [4]	PBM binding z-score [5]	PBM binding z-score [6]	PBM binding z-score [7]	PBM binding z-score [8]	PBM binding z-score [9]
ATCGAAAGGTCGTGATGTGAGTATACAGAAAGGC	2.33	3.91	3.35	1.1	4.56	2.34	0.0191	2.98	0.997
CCTAGTTGGTCAGCAGGTCACACACCGGATATGA	3.43	3.52	3.44	0.217	3.16	2.77	1.35		1.05
CTCGAAAGGACGGTTGAGGTGAGTATACGGATAA	0.363	0.406	0.541	-0.024	0.139	2.93	0.887		0.0364
AGAACGAGGGCAATGAGTTGAAAGCACGGGTGGC	1.14	1.26	1.51	2.17	1.07	1.22	-0.343		3
TCTCGGAGGACAGGAAGGTCAGAGCTTTCCAGAG	3.54	2.42	2.34	0.51	1.69	2.1	0.256		0.37
TCATCTAGGTAAAGGTGAAAGTCGAACGATATGA	1.65	1.58	1.28	0.923	2.08	1.75	0.0366		0.215
CCTACTGGGCCAAAGGTAATTGATTCCAATGCTC	0.00337	0.0107	0.0633	-0.288	0.00386	0.0403	-0.123		-0.113
ATCGAAAGGTCGAGGTGCGTATAGAGAAAGGGAA	2.47	4.3	4.33	0.96	4.37	1.77	-0.562		0.304
TCTATTAGTTGATTAGGACAACCGAAACAGCGGA	0.549	0.758	0.926	1.39	0.79	1.84	1.63		1.03
CTACCAAAGTGAACAAGGTCGTTGATTACTATTC	1.32	0.65	0.529	1.69	0.996	1.94	1.24		2.22
ATAATGAGGTTAAGATCAGGGAAACAGAATACAT	0.864	2.47	1.96	1.16	2.68	2.74	1.02		0.406
TGAATGAGGTTAAAGATCACGGAACGTGGCGTCG	0.603	2.83	1.49	0.843	5.25	2.72	0.0245		0.625
CGTCCAAGGTCAGAGAGGTCAGGGAATGCCGAGT	5.34	6.59	7.38	3.45	6.19	4.47	3.11		4.88
CCTGCTAGCTCATGGTCAGCTAATCTACAGTATG	-0.424	-0.342	-0.0465	-0.0856	-0.437	-0.44	-0.771		-0.81
CAGCCTAGGTCAGGGTCAGTATAGGAGGAACGTT	4.16	4.27	4.84	0.854	3.67	3.39	1.53		1.31
ACTCGGAGGACAAAGGTCAGCGCTACGCCAGTGA	4.95	6.38	5.4	1.36	5.69	3.54	0.928		1.34
CCGACTGGGGCATAAGGTTTCCATAAGCCAGCCC	-0.165	-0.272	-0.139	-0.156	-0.0441	-7.82e-06	-0.206		-0.137
CAAACTAGGTCAAGGACAGTGAATCTCCGCACGC	3.29	3.69	4.39	1.7	2.79	3.27	2.33		0.901
TAGTCTAGGTCATTCAGGGGCCAGTATAGAAAGC	3.57	5.83	4.7	2.05	2.96	3.63	1.42		1.88
CGTCAAAGTTCAACTAAGGTAACCTAAAGCACGC	4.36	6.08	6.64	4.81	4.92	5.31	2.1		4.48
TAGCCTAGGTCATTGGGGCAGTATAGTACGCATC	3.31	3.93	4.23	1.67	2.99	2.96	1.28		1.8
AGAATGTGGTTAAGATCAGGGAAACAGAATACAT	0.296	0.287	0.502	-0.315	-0.0174	0.458	-0.00414		0.151
TAGCCTAGGTCATGGGCCAGCATACCACGCGAAC	2.95	4.29	4.36	-0.00159	3.28	3.04	0.897		0.227
CCTAGCAGGCCAATCTGGGTCCCTCAAGGCTTGA	-0.121	-0.601	-0.841	-0.491	-0.782	0.746	-0.658		-0.612
TCATATAGGTAAATGCTAGGTGAACGTCCGATCT	0.575	0.645	0.417	1.4	0.952	1.56	0.84		0.0802
TCTCGTAGGACACGAAGGTCAGAGCTTTCCAGAG	3.42	2.46	2.96	0.604	1.63	1.98	0.187		0.463
GTACCAAGGTGAATTGGTCGTTGATGAGTAGGCG	0.471	0.331	0.444	-0.385	0.215	1.17	0.25		-0.534
CGAAATAGGTCATCCAGGACAGTGAATACATTGA	3.71	5.08	4.84	2.26	4.96	3.96	1.19		1.92
TCTTGTAGATCAGCAGGTTAGGAAAGCTGGCCAA	0.063	-0.177	-0.406	0.591	0.165	0.0538	-0.496		-0.206

— the supplement of paper PMC6555819
